Records with an inconclusive call do not appear. Unmarked numbers belong to inactive results. The source made the active and inactive calls. The call rests on the fitted dose curve; in most records, active means well fitted inhibition curve with a large enough effect; inconclusive means small, poorly fitted or top-dose-only effect, or effect the other way; inactive means flat fitted curve, though single readings scatter.
Potency means the concentration at half of the fitted maximal effect.

The target in this test is Ubiquitin carboxyl-terminal hydrolase 2 (Homo sapiens) (UniProt O75604). Put plainly: Confirmation Assay for Inhibitors of Ubiquitin-specific Protease USP2a Using CHOP2 as the Reporter. Further: nearly all actives have a fitted effect of over 55% in size.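 On activity change, negative = inhibition: plate controls were DMSO wells for no effect and full inhibition by NEM control for full effect.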 To be noted: USP2 core, Ub-CHOP2 coupled reporter fluorescence; series mostly up to 38.3 µM; activity change, negative = inhibition: at the top concentration. The method, boiled down: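 USP2 core (10 nM final) was preincubated with compound for 30 min at RT in Tris-HCl pH 8.0, CaCl2, beta-mercaptoethanol, CHAPS. Ub-CHOP2 and reporter substrate (25 nM final each) were added, and fluorescence (Ex 485/Em 531 nm) was read after 60 min.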
Sequence of Ubiquitin carboxyl-terminal hydrolase 2 (Homo sapiens) (O75604 whole entry, looked up): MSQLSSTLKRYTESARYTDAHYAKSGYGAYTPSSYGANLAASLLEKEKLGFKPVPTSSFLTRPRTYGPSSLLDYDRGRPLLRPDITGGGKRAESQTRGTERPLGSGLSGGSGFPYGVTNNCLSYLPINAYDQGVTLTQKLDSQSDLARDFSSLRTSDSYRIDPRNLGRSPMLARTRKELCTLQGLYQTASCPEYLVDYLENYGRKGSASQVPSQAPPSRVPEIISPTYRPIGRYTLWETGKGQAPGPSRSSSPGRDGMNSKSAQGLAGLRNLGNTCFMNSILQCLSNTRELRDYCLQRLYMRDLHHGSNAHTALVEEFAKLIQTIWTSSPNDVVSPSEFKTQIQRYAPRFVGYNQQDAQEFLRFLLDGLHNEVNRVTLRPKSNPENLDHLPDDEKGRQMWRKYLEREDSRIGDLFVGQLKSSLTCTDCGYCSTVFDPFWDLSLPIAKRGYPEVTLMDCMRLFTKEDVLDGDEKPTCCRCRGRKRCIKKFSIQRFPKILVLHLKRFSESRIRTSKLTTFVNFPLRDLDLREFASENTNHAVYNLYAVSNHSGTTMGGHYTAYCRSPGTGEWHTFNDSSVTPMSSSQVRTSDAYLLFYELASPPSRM
`O=C(CCCN1C(=O)c2ccccc2C1=O)NC1=NCCS1`: the “activity change, negative = inhibition” value is 3.31%.
As to `COc1ccc(C(=O)Nc2ccc(N3CCCC3)cc2)cc1OC`, the “activity change, negative = inhibition” value is 1.15%.
As to `COc1cc(-c2nc(-c3ccc4c(c3)-c3ccccc3S4(=O)=O)c(-c3ccccc3)[nH]2)cc(OC)c1O`, the “activity change, negative = inhibition” value is -1.03%.
Consider `Cc1ccccc1OCc1nc2ccccc2c(=O)n1N`, for which the “activity change, negative = inhibition” value is 2.31%.
Still for that read-out and setting: the same measure for `COC(=O)C1CCN(C(=O)COC(=O)CC(NC(N)=O)c2ccc(Cl)cc2)CC1` (stereo not given): 1.45%; for `Cc1ccc(C(=O)N/C(=C/c2cccs2)C(=O)NCc2ccco2)cc1`: 4.83%.
`O=C(Nc1ccncc1)c1ccc(S(=O)(=O)Nc2ccccc2)cc1`: the Potency was 14.7 µM (active).
For the molecule `COc1ccc(-c2[nH]ncc2/C=C(/C#N)C(=O)NC2CCCCC2)cc1`, the “activity change, negative = inhibition” value is 5.96%.
For `CC1(C)CC(=O)C=C(NCc2cccs2)C1`, the “activity change, negative = inhibition” value is -0.275%.
Regarding `Cc1ccc(N2CN=c3s/c(=C\c4cccnc4)c(=O)n3C2)cc1`, the “activity change, negative = inhibition” value was -4.44%.
As to `CCOc1ccc(CCn2c(-c3ccco3)nc3ccccc3c2=O)cc1OCC`, the “activity change, negative = inhibition” value was 2.36%.
In the case of `Cc1cc(NC(=O)c2cccc(S(=O)(=O)N(C)C)c2)n(-c2ccccn2)n1`, the “activity change, negative = inhibition” value is -1.59%.
For the molecule `O=C(COC(=O)c1c2c(nc3ccccc13)/C(=C/c1ccco1)CC2)NC1CCCC1`, the Potency was 14.7 µM (active).
Regarding `COc1ccc2[nH]c(=O)c(CN(C3CCCCC3)C(c3nnnn3Cc3ccco3)C(C)C)cc2c1` (stereo not given), the Potency was 10.4 µM (active).
In the case of `CC(=O)N1CCCc2cc(S(=O)(=O)CCC(=O)N3CCN(c4cccc(C)c4)C(C)C3)ccc21` (stereo not given), the “activity change, negative = inhibition” value was -0.169%.
The same measure, in the same setting: the same measure for `O=S(=O)(NC1CCSc2ccccc21)c1ccccc1` (stereo not given): -6.24%; for `C=CCn1c(Br)nc2c1c(=O)n(C)c(=O)n2C`: -3.17%.
Turning to `C/C(=N/NC(=O)c1cc2ccccc2cc1O)C1C(=O)c2ccccc2C1=O`, the Potency was 5.85 µM (active).
As to `CN(C)c1ccc(/C=C(/NC(=O)c2ccccc2)C(=O)N/N=C/c2ccc([N+](=O)[O-])c(O)c2)cc1`, the “activity change, negative = inhibition” value is -15.8%.
`Cc1c(C(=O)NCc2c(F)cc(F)cc2F)oc2ccc(S(=O)(=O)N3CCOCC3)cc12`: the “activity change, negative = inhibition” value was -1.34%.
Consider `O=C(COc1ccccc1)NCc1nnc(SCC(=O)Nc2nccs2)n1-c1ccccc1`, for which the “activity change, negative = inhibition” value is -4.3%.
The same measure, in the same setting: under `O=C1NCC(CN(c2ccccc2)c2ccccc2)O1` (stereo not given) stands 1.34%; under `COc1ccc(N(C(=O)C(C)C)S(=O)(=O)c2ccc(Cl)cc2)cc1`, 0.439%; under `CC(C)C(=O)N=c1sc2cc(F)cc(F)c2n1C`, 1.36%.
Still for that read-out and setting: under `CC(C)(C)C1CCC2(CC1)Nc1cccc3cccc(c13)N2` stands -4.19%.
`Oc1c(Cl)cc(Cl)c(Cl)c1Cc1c(O)c(Cl)cc(Cl)c1Cl`: the Potency was 5.21 µM (active).
For `C/C(Cn1nnc2ccccc21)=N\OC(=O)c1ccccc1C`, the “activity change, negative = inhibition” value is 5.51%.
Same read-out and setting: under `Cc1cc(C(=O)CSc2nnc(Nc3ccccc3F)s2)c(C)n1CC1CCCO1` (stereo not given) stands -1.04%; under `Nc1ccc2nc(-c3ccc(N)c(Cl)c3)[nH]c2c1`, -0.728%; under `Cc1ccc(NC(=O)c2cc3c(=O)oc4ccccc4c3s2)nc1`, -0.826%.
Take `Cn1c(C(=O)NCCCN2CCN(c3ccccc3F)CC2)cc2c(=O)n(C)c3ccccc3c21`: the “activity change, negative = inhibition” value was -0.517%.
Turning to `CS(=O)(=O)c1nc(-c2ccc(Br)cc2)cc(-c2ccccc2)c1C#N`, the “activity change, negative = inhibition” value was -2.62%.
Regarding `O=C(CSc1ncccc1-c1nc2ccccc2[nH]1)Nc1ccc2c(c1)OCCO2`, the “activity change, negative = inhibition” value is -2.15%.
`CCC(C)(C(=O)NC1CCCCC1)N(C(=O)C1CCC(=O)N1)c1ccccc1` (stereo not given): the “activity change, negative = inhibition” value was -1.54%.
Take `Cc1ccc(/C(N)=N/OC(=O)Oc2ccccc2)cc1`: the “activity change, negative = inhibition” value was -1.51%.
As for `Cc1ccc(-c2c(C#N)c(N)nc3c2CCCCC3)o1`, the “activity change, negative = inhibition” value was 3.04%.
On the same count and under the same terms, the same measure for `CCCC(=O)Nc1ccc(N2CCN(C(=O)c3cc4ccccc4o3)CC2)cc1`: 4.98%.
For the molecule `CC(C)c1ccc(Nc2nnc(SCC(=O)c3nnc(-c4ccccc4)o3)s2)cc1`, the Potency was 6.56 µM (active).
As to `O=C(CCn1c(=O)c2ccccc2n(Cc2ccccc2)c1=O)NCc1ccc2c(c1)OCO2`, the “activity change, negative = inhibition” value was -12.1%.
Take `CC(C)n1nc(C(=O)Nc2ccccc2N2CCOCC2)c2ccccc2c1=O`: the “activity change, negative = inhibition” value is 0.877%.
